Screens (PubChem BioAssay)
The sample as a whole holds a higher share of hits than the screen did.
Dicer processing: human Dicer pre-microRNA cleavage inhibition; cat-ELCCA pre-miR-21 Dicer processing, chemiluminescence; hits give high values; hit rate 6% among 47,000; z-score at 25 µM; Q9UPY3; in the data active = z-score above about 3, passing the limit was not always enough;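 also: plate controls were vehicle for no effect and no enzyme for full effect; higher signal means more uncleaved substrate so more Dicer inhibition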
An asterisk follows results filed as active.

SMILES	Dicer processing
COc1ccc(Cc2nnc(SCc3ccc(Br)cc3)o2)cc1	1.8
COc1cc2ccccc2cc1C(=O)Nc1sc2c(c1C#N)CCC2	2.8
O=c1oc(-c2cccc(C(F)(F)F)c2)nn1-c1ncccc1C(F)(F)F	-0.86
CS(=O)(=O)c1ccc2nc(NC(=O)c3cc4ccccc4o3)sc2c1	4.2*
COC(=O)C1=C(C)NC2=C(C(=O)CC(C)(C)C2)C1c1cc2c(cc1Cl)OCO2 (centres undefined)	1.5
Cc1nc2ccc(NC(=O)c3ccccc3Cl)cc2o1	0.05
Nc1cccc(C(=O)CC2(O)C(=O)Nc3ccc(Cl)cc32)c1 (centres undefined)	12*
Cc1onc(-c2c(Cl)cccc2Cl)c1NC(=O)NC(C)C	0.43
CCSc1ccsc1C1C(C#N)=C(N)N(c2cccnc2)C2=C1C(=O)CC(c1ccccc1)C2 (centres undefined)	0.14
OCCNc1ncnc2c1oc1ccccc12	0.64
CCCCOC(=O)C(C)Oc1ccc2c(=O)c(Oc3ccccc3Br)coc2c1 (centres undefined)	-0.22
O=C(NCc1ccccc1)N1CC2C=CC1C2 (centres undefined)	6.2*
CN(C)/C=N/S(=O)(=O)c1ccccc1	1.1
CCS(=O)(=O)n1nc(-c2ccccc2)nc1N	3.3*
COc1ccc(Oc2nc3c(c(=O)n(Cc4ccc(Br)cc4)c(=O)n3C)n2C)cc1	4.1*
O=C1CCC(=O)N1CNc1c(F)cccc1F	0.95
CC(=O)OC1CCN(c2cc(C(F)(F)F)nc3cc(Cl)cc(Cl)c23)CC1	-1.4
Cc1ccc(S(=O)(=O)n2c(=O)sc3ccccc32)cc1	-0.13
Cn1c(=O)c2c3nc4cc(Cl)c(Cl)cc4cc3c(=O)n(-c3ccccc3)c2n(C)c1=O	-0.52
NN=C1c2cc([N+](=O)[O-])ccc2-c2ccc([N+](=O)[O-])cc21	-0.66
CCOC(=O)C1=C(C)NC2=C(C(=O)CCC2)C1c1ccc(OC)c(Br)c1 (centres undefined)	-0.37
COc1ccc(-c2cc3nccc(-c4ccccc4O)n3n2)cc1	2
O=S(=O)(CCN(Cc1cccs1)S(=O)(=O)c1ccc(Cl)cc1)c1ccc(Cl)cc1	1.7
Cc1ccc2c(c1)c1c(n2CC(O)CNCc2ccccc2)C(=O)CCC1 (centres undefined)	-1.3
Cc1ccc(C)c(COc2ccc(C)nc2NC(=O)c2ccc(F)cc2)c1	3.8*
SMILES	Dicer processing
Cc1noc(C)c1NC(=O)NCC1CCN(S(=O)(=O)c2ccccc2)CC1	0.89
Cc1ccc2oc(=O)n(Cc3ccc(OC(C)C)cc3)c2c1	3.2*
Cc1cc(C)c2c(N)c(C(N)=O)sc2n1	0.03
O=C(CN1C(=O)/C(=C\c2ccc(F)cc2)N=C1c1ccccc1)c1ccco1	3.8*
Cn1c(=O)c2cc3cc(F)ccc3nc2n(C)c1=O	-0.37
Cc1c(C(=O)/C=C/N(C)C)sc(=S)n1CCc1ccc(Cl)cc1	3.2*
N#CCCn1nc(Nc2ccccc2)n(-c2ccccc2)c1=S	1.3
C=CCn1c(SCC(C)=O)nnc1-c1ccc2ncccc2c1	-1.5
CC(C)CCn1c(=O)[nH]c2ccccc21	0.96
Cc1ccc(C)c(C(Nc2ccccn2)c2ccc3cccnc3c2O)c1 (centres undefined)	9
COc1ccc(C(=O)CSC2=NCCCCCC2)cc1	-2.4
CCOC(=O)c1c(N)sc(C)c1C	-2.7
Cc1cc(C)n(-c2ccc(-n3cccc3/C=C(\C#N)S(C)(=O)=O)cc2)n1	0.25
Cc1cc(-c2cccnc2)c(C#N)c(SCC(=O)O)n1	2.8
COc1ccc2nc(C)cc(N3CCOCC3)c2c1	-0.9
O=C(O)COc1ccc2c(c1)oc(=O)c1ccccc12	0.04
CC(=O)/C(=C\Nc1ccc(O)cc1)c1nnnn1-c1ccccc1	2.8
Cc1cc(=O)[nH]c(/N=C(\N)Nc2ccc(F)cc2F)n1	-0.36
O=C(O)CCSc1nnc(-c2ccncc2)o1	-0.4
Cc1ncc(S(=O)(=O)Cc2cccs2)c(N)n1	5.2*
CCOC(=O)C1=C(C)NC2=C(C(=O)CCC2)C1c1cc2c(cc1Br)OCO2 (centres undefined)	-0.74
CCCCCSc1nnc(N)s1	4.6*
Cc1ccc(Cl)cc1N1C(=O)CC(C)(C)CC1=O	7.2
CSc1ccc(C2C(C(=O)OC3CCCCC3)=C(C)NC3=C2C(=O)CCC3)cc1 (centres undefined)	-1.9
CCOC(=O)c1cn(C(=O)CCSc2ccc(OC)cc2)nc1N	3
SMILES	Dicer processing
CC1=NN(c2ccccc2)C(=O)C1C(=O)c1ccccc1Br (centres undefined)	-1.9
O=C(NC1=NCCN1)c1c(Cl)cccc1Cl	-0.1
O=C(Nc1ccc(N2CCN(c3ccc(C(F)(F)F)cn3)CC2)nc1)c1ccc(Cl)cc1	1
O=S(=O)(Nc1cccc(C(F)(F)F)c1)c1c(F)c(Br)cc(F)c1Br	0.03
N=C(N)SCc1ccccc1Cl	-0.65
COc1ccc(N(C2C=CS(=O)(=O)C2)S(=O)(=O)c2ccc(Cl)cc2)cc1 (centres undefined)	-1
O=S(=O)(c1ccccc1)c1csc(S(=O)(=O)N2CCCN(c3ccc(C(F)(F)F)cn3)CC2)c1	2.8
COc1ccc(NS(=O)(=O)c2ccc(NS(=O)(=O)c3ccc(Cl)cc3)cc2)cc1	-0.09
CCS(=O)(=O)c1nc2ccccc2n1CCOc1ccc(Cl)cc1	-0.5
CNC(=S)NNC(=O)c1sc(SC)c2c1CCCC2O (centres undefined)	22
COc1ccccc1C1CCN(C(=O)c2cccnc2Sc2ccc(C)cc2)CC1	2.3
Cc1ccc(S(=O)(=O)CCSC2=CC(=O)CC(C)(C)S2)cc1	-3.2
CCOC(=O)C1=C(C)NC(=S)N(C(C)=O)C1c1cccs1 (centres undefined)	-0.96
Cc1cccc(C(=O)c2ccccc2C(=O)O)c1	-1.2
O=C1c2ccccc2-c2c1c1ccccc1c(=O)n2Cc1ccc2c(c1)OCO2	3.1*
COC(=O)C1=C(C)NC2=C(C(=O)CC(c3ccc(Cl)cc3)C2)C1c1ccc(OC)cc1OC (centres undefined)	0.01
C=C(C)c1cccc(C(C)(C)NC(=O)NCc2ccc(Cl)cc2)c1	0.35
C=CCOC(=O)[C@@H](N)Cc1ccc(O)cc1	-8.5
O=C(O)c1cscc1S(=O)(=O)c1ccc(Cl)cc1	-0.44
CC(C)C(=O)NCc1ccc(Cl)cc1Cl	-1.9
CCCCC(=O)N(c1ccc2oc(=O)sc2c1)S(=O)(=O)c1cc(OC)ccc1OC	5.2*
CCOC(=O)c1cc(C#N)c(Sc2n[nH]c(-c3cc(Cl)cc(Cl)c3)n2)nc1C(F)(F)F	-0.27
O=C(Nc1ccc(F)cc1)Nc1nc(-c2ccc(F)c(F)c2)cs1	3*
CC(C)S(=O)(=O)C/C(N)=N/OC(=O)c1cc(Cl)cc(Cl)c1	5.4*
COc1ccc(Nc2nc(NC(=O)Nc3ccc(Cl)cc3)n[nH]2)cc1	10*
SMILES	Dicer processing
COc1cccc(NC(=O)Nc2nnc(COc3ccccc3F)s2)c1	5*
O=C(CSc1nnc(-c2ccco2)o1)Nc1nnc(-c2cccs2)s1	-4.2
CSC/C(N)=N/S(=O)(=O)c1ccc(Cl)cc1	0.22
O=S(=O)(NC1CCCCC1SC1=NCCS1)c1ccc(Cl)cc1 (centres undefined)	2.5
O=C(C1=C(O)C(=O)N(Cc2cccnc2)C1c1ccccc1)c1cccs1 (centres undefined)	-0.29
C=CCN1C(C(=O)c2ccccc2)=C(OC(C)=O)c2ccccc2S1(=O)=O	-0.22
C=C1c2ccccc2C(=O)N1c1ccc(F)cc1	0.58
